Laboratory results reported in PubChem BioAssay (NCATS).
Inconclusive results are not listed. Calls of active or inactive are those of the source. Unless noted, calls follow the shape of the dose curve; as a rule, active = well fitted curve in the direction sought with a large enough effect; inconclusive = small, poorly fitted or top-dose-only effect, or another doubt; inactive = no such curve, though single readings can be large; an effect the other way counts as inactive or inconclusive.

Key:
[1] = Cellular Toxicity (caspase-3) SK-N-SH (AID 661)
In short: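 Apoptosis readout in SK-N-SH neuroblastoma: Caspase-Glo 3/7 luminescence following 16 hr treatment in complete culture medium. Normalization used DMSO and 10 uM staurosporine controls.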

[2] = Cellular Toxicity (caspase-3) H-4-II-E (AID 663); details: Potency: caspase-3 activation;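 also: cells exposed to compound for 16 hr before readout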
In short: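 Caspase 3/7 activation measured by luminescent aminoluciferin substrate cleavage after 16 hr compound treatment of H-4-II-E cells in complete medium. Increase normalized between DMSO (basal) and 100 uM tamoxifen (100%); Hill-equation AC50 from concentration-response.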

[3] = Cellular Toxicity (caspase-3) Hek293 (AID 664);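 also: cells exposed to compound for 16 h at 37 °C before readout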
In short: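 Apoptosis readout: Caspase-Glo 3/7 signal in human HEK293 cells following 16-hour compound incubation. Responses scaled between DMSO baseline and 100 uM tamoxifen.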

[4] = Cellular Toxicity (caspase-3) N2a (AID 665);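 also: compound exposure lasted 16 h at 37 °C before readout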
In short: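 Concentration-response qHTS: compound-induced caspase-3/7 luminescence in N2a cells (16 h, 37 °C), relative to DMSO and 10 uM staurosporine controls; AC50 obtained using the standard Hill equation.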

[5] = Cellular Toxicity (caspase-3) NIH 3T3 (AID 666)
In short: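 Activity: caspase-3/7 induction, NIH 3T3 cells, 16 hr treatment at 37°C, luminescent Caspase-Glo detection; AC50 via Hill equation.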

[6] = Cellular Toxicity (caspase-3) Renal Proximal Tubule (AID 667);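 also: cells exposed to compound for 16 hours at 37 °C before detection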
In short: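 Caspase-Glo 3/7 read-out, rat primary kidney proximal tubule cells. Compound exposure 16 h, 37 °C; detection after 1 h at RT. Activity scaled to DMSO and 10 uM staurosporine.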

[7] = MultiTox-Fluor Cytotoxicity Assay - LYMP1-001 - Dead Cells (AID 946)
In short: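 AC50 from Hill fit of concentration-response; data normalized to DMSO (basal) and 15 uM tetraoctylammonium bromide (100%). LYMP1-001 lymphoblastoid cells, 2500/well, 16 hr compound at 37 C; dead-cell protease fluorescence, Ex/Em 485/520.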

[8] = Cell Viability - LYMP1-002 - Assay at 16 hr (AID 948)
In short: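 In this qHTS, lymphoblastoid LYMP1-002 cells (human) receive compounds for 16 hr at 37 C. Viability is taken from CellTiter-Glo ATP luminescence, and AC50 derives from standard Hill fits.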

[9] = MultiTox-Fluor Cytotoxicity Assay - LYMP1-002 - Live Cells (AID 955)
In short: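 In this qHTS viability format, lymphoblastoid cells (LYMP1-002, human) received compound for 16 hr at 37 C. Fluorogenic GF-AFC cleavage by viable cells was detected at 405/510 nm after 1 h at room temperature.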

[10] = MultiTox-Fluor Cytotoxicity Assay - LYMP1-002 - Dead Cells (AID 960); also: nearly all actives have a fitted effect of over 60% in size
In short: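 Concentration-dependent increases in membrane-leaked protease activity are quantified in LYMP1-002 cells after 16 hr treatment; values are normalized against DMSO and tetraoctylammonium bromide (15 uM) controls and AC50 derived by Hill modeling.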

[11] = MultiTox-Fluor Cytotoxicity Assay - LYMP1-003 - Dead Cells (AID 961); also: nearly all actives have a fitted effect of over 70% in size
In short: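 Human lymphoblastoid LYMP1-003 cells (2500/well) were treated with compounds for 16 hr at 37 C in complete medium. Dead-cell protease release was read by bis-AAF-R110 fluorescence (Ex/Em 485/520). AC50 came from Hill fits, normalized to DMSO and 15 uM tetraoctylammonium bromide.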

[12] = MultiTox-Fluor Cytotoxicity Assay - LYMP1-003 - Live Cells (AID 962);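 also: cells exposed to compound for 16 hours at 37 °C; cytotoxic hits lower the live-cell protease signal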
In short: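 Human lymphoblastoid line LYMP1-003 in complete culture medium, treated 16 hr with titrated compounds. Viable cells quantified via cell-permeant GF-AFC substrate fluorescence; AC50 derived by Hill fitting.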

[13] = Cell Viability - LYMP1-003 - Assay at 24 hr (AID 963)
In short: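 The lymphoblastoid line was treated with titrated compounds for 24 hours, and viable cell number estimated from luciferase-based ATP luminescence.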

[14] = Cell Viability - LYMP1-003 - Assay at 40 hr (AID 964); also: series mostly up to about 92 µM; nearly all actives have a fitted effect of over 60% in size
In short: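 Acute toxicity is scored as a concentration-dependent loss of intracellular ATP in LYMP1-003 cells (2500/well, complete medium) after 40 hr at 37 C, measured by CellTiter-Glo luminescence; AC50 values derive from standard Hill modelling.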

[15] = Cell Viability - LYMP2-003 (AID 965);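 also: cells exposed to compounds for 24 h before reading; nearly all actives have a fitted effect of over 50% in size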
In short: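 qHTS, human lymphoblastoid line, 2500 cells/well, complete medium. 24 h drug, 37 C. ATP-based luminescent readout; Hill-fit AC50.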

[16] = Cell Viability - LYMP2-005 (AID 967); also: series mostly up to about 92 µM
In short: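 Luciferase-based ATP quantitation served as the viability measure in human lymphoblastoid LYMP2-005 cells exposed to test compounds for 24 h at 37 C in complete culture medium. Potency (AC50) was obtained by fitting concentration-response curves with the Hill equation.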

[17] = Cell Viability - LYMP2-011 (AID 969); also: nearly all actives have a fitted effect of over 60% in size
In short: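 Cells seeded at 2500 per well rest 5 hr before compound addition, then incubate 24 hr at 37 C. CellTiter-Glo reagent is added for 30 min at room temperature before luminescence detection.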

[18] = Cell Viability - LYMP2-015 (AID 971); also: nearly all actives have a fitted effect of over 55% in size
In short: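 AC50 values reflect Hill-model fits of ATP-based luminescence (CellTiter-Glo) from a human lymphoblastoid line, 2500 cells/well, treated 24 hr at 37 C.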

[19] = Cell Viability - LYMP2-017 (AID 972); also: series mostly up to about 92 µM; nearly all actives have a fitted effect of over 55% in size
In short: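 In this qHTS format, lymphoblastoid cells in complete medium receive test compound for a day at 37 C before ATP content is quantified by luciferase luminescence. Reported AC50 figures come from standard Hill-equation curve fitting.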

[20] = qHTS assay for small molecule antagonists of the retinoid-related orphan receptor gamma (ROR-gamma) signaling pathway - cell viability counter screen (AID 720652; active = well fitted curve in the direction sought with a large enough effect in the repeat runs; an effect the other way counts as inactive or inconclusive;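 also: CHO reporter cells with doxycycline-induced ROR-gamma expression; series mostly up to about 92 µM; compound exposure lasted 16 hr before ATP read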)
In short: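 ATP-based viability readout in the ROR-gamma reporter CHO cells after 16 hr compound exposure under doxycycline induction.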

Measured: Potency

O=C(O)c1ccccc1C(c1ccc(O)cc1)c1ccc(O)cc1
inactive: [1] | [2] | [3] | [4] | [5] | [6] | [7] | [8] | [9] | [10] | [11] | [12] | [13] | [14] | [15] | [16] | [17] | [18] | [19] | [20]

O=C1CCc2ccccc2O1
inactive: [1] | [2] | [3] | [4] | [5] | [6] | [7] | [8] | [9] | [10] | [11] | [12] | [13] | [14] | [15] | [16] | [17] | [18] | [19] | [20]

c1ccc2scnc2c1
inactive: [1] | [2] | [3] | [4] | [5] | [6] | [7] | [8] | [9] | [10] | [11] | [12] | [13] | [14] | [15] | [16] | [17] | [18] | [19] | [20]

O=S(=O)(O)c1ccccc1
inactive: [1] | [2] | [3] | [4] | [5] | [6] | [7] | [8] | [9] | [10] | [11] | [12] | [13] | [14] | [15] | [16] | [17] | [18] | [19] | [20]

O[C@@H]([C@H](O)[C@@H](O)CBr)[C@@H](O)CBr
inactive: [1] | [2] | [3] | [4] | [5] | [6] | [7] | [8] | [9] | [10] | [11] | [12] | [13] | [14] | [15] | [16] | [17] | [18] | [19] | [20]

CCCCOCCO
inactive: [1] | [2] | [3] | [4] | [5] | [6] | [7] | [8] | [9] | [10] | [11] | [12] | [13] | [14] | [15] | [16] | [17] | [18] | [19] | [20]

Cc1c(N=C=O)cccc1N=C=O
inactive: [1] | [2] | [3] | [4] | [5] | [6] | [7] | [8] | [9] | [10] | [11] | [12] | [13] | [14] | [15] | [16] | [17] | [18] | [19] | [20]

COC(=O)c1ccc(C=O)cc1
inactive: [1] | [2] | [3] | [4] | [5] | [6] | [7] | [8] | [9] | [10] | [11] | [12] | [13] | [14] | [15] | [16] | [17] | [18] | [19] | [20]

C1OCOCO1
inactive: [1] | [2] | [3] | [4] | [5] | [6] | [7] | [8] | [9] | [10] | [11] | [12] | [13] | [14] | [15] | [16] | [17] | [18] | [19] | [20]
